Compounds with a hit are over-represented: about 0.92% of the library has one in this group of screens.
NS1 function inh: inhibitors of influenza NS1 protein function | Potency, µM (doses to about 46.1 µM), inactives show top-dose activity, positive = more growth | actives 0.4% (n = 270,000) | AID 2326; calls by dose curve; further: potency means the concentration at half of the fitted maximal effect; actives are rising curves; nearly all actives have a fitted effect of over 50% in size
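Growth recovery, yeast-based: influenza A NS1 expressed in S. cerevisiae causes slow growth, and suppressors are detected by OD600. The parent strain without NS1 is used as positive control.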
LmPK inh: blocks Leishmania mexicana pyruvate kinase activity; actives 0.37% (n = 290,000); AID 1721; purified LmPK, Kinase-Glo ATP luminescence, 1 h; Q27686; Potency, µM (top dose mostly 57.5 µM), for the others: at the highest dose activity change, negative = inhibition, most hits filed as inhibitors; further: potency means the concentration at half of the fitted maximal effect; on the % scale 0 is the no-effect control and ±100 the full control effect
Target sequence (Q27686 whole entry, looked up): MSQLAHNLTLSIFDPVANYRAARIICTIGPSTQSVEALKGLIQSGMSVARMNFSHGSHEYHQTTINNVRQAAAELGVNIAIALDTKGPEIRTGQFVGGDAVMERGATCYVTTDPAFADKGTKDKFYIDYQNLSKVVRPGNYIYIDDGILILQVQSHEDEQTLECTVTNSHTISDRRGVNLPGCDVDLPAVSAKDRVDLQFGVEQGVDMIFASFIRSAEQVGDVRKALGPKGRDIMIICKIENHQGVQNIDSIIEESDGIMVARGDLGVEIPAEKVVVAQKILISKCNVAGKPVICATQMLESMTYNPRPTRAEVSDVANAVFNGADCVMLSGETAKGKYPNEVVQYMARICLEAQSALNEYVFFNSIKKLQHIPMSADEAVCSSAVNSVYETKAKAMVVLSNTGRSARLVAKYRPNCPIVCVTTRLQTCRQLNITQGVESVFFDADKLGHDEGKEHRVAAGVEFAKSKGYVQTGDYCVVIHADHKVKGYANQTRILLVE
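In 50 mM imidazole pH 7.2 with 7 mM MgCl2, LmPK (0.1 nM) turned over PEP (0.5 mM) and ADP (0.1 mM) for 1 h at room temperature. Luciferase read-out of ATP.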
RE007 growth inh: less growth of the S. pombe RE007 Vpr strain; S. pombe RE007 Vpr strain, BacTiter-Glo ATP luminescence, 24 h; actives 0.21% (n = 360,000); Potency, µM (titrated, usually from 92.2 µM), for inactives: at the top dose activity change, negative = less growth, hits mostly inhibitors; active means well fitted falling curve with a large enough effect; inconclusive means small, poorly fitted or top-dose-only effect; inactive means no such curve, though single readings can be large or run the other way; further: potency means the concentration at half of the fitted maximal effect; on the % scale 0 is the no-effect control and ±100 the full control effect; nearly all actives have a fitted effect of over 50% in size
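Fission yeast strain RE007, carrying one chromosomally integrated HIV-1 vpr copy, was seeded at OD 0.01 in PMG+AL medium with 23 nL pinned compound. After 24 h at 30 °C and 99% humidity, viability was read by BacTiter-Glo luminescence.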
AMA1-RON2 inh: disrupts binding of P. falciparum AMA1 to RON2. AlphaScreen AMA1-biotinylated RON2 peptide binding. Potency, µM (top dose mostly 58.2 µM), inactives show at the highest dose activity change, negative = inhibition, usual class: inhibitors. actives 0.2% (n = 360,000);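 further: potency means the concentration at half of the fitted maximal effect; 0% = vehicle wells and -100% = peptide control; nearly all actives have a fitted effect of over 45% in size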
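AMA1 (3D7) with his tag at 25 nM final met compounds first, then biotinylated RON2 peptide at 25 nM; detection used donor plus acceptor beads, 10 µg/mL apiece, read by AlphaScreen after 30 min at room temperature.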
Tb PYK inh: inhibitors of Trypanosoma brucei pyruvate kinase | AID 624173 | Potency, µM (highest dose often 76.8 µM), without a hit: at the highest dose activity, negative = inhibition, hits mostly inhibitors | Q57TT1 | TbPYK enzyme, Kinase-Glo Plus ATP luminescence, 45 min | actives 0.12% (n = 410,000); further: potency means the concentration at half of the fitted maximal effect; on the % scale 0 is the no-effect control and ±100 the full control effect; nearly all actives have a fitted effect of over 50% in size
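Assay buffer: 50 mM TEA pH 7.2, 100 mM KCl, 10 mM MgCl2, 0.05% BSA, 0.01% Tween-20. Pyruvate kinase from T. brucei plus substrate met compound, then ADP (130 uM final). Luminescence was read post 45 min RT.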
Flu NS1 inh: validation of influenza NS1 protein function inhibitors. shares compounds with NS1 function inh. influenza NS1 function cell assay, 15-point titration. 1,400 tested, under 10 active. AID 492980. activity change, negative = inhibition, % at 32.9 µM; calls by dose curve; further: 0% is about no effect
* = called active by the depositor; ? = inconclusive; nt = no result given; [ ] = another dose, or the depositor's remark. Unless noted, the call rests on the fitted dose curve; in most records, active means well fitted curve in the direction sought with a large enough effect; inconclusive means small, poorly fitted or top-dose-only effect, or another doubt; inactive means no such curve, though single readings can be large; an effect the other way counts as inactive or inconclusive.

SMILES	NS1 function inh	LmPK inh	RE007 growth inh	AMA1-RON2 inh	Tb PYK inh	Flu NS1 inh
N/C(=N\OC(=O)c1ccc(Cl)c(Cl)c1)c1ccccn1	-130%	-29%	-7%	48%	-3%	nt
CCn1nnc2cc(C(=O)Nc3cccc(C)c3C)ccc21	nt	nt	nt	nt	-5%	nt
COc1cc(/C=N/NC(=O)c2ccc(CN3C(=O)c4cccc5cccc3c45)cc2)cc(OC)c1O	13µM*	1%	0%	81%	-9%	18
COC(=O)c1cc(C(=O)OC)cc(N2C(=O)CC(NNC(=O)c3ccc(C)cc3)C2=O)c1 (stereo unspecified)	7.1µM*	5%	12%	12%	-10%	12
COc1ccc(N=C2SC(CC(=O)Nc3ccccc3OC)C(=O)N2Cc2ccco2)cc1 (stereo unspecified)	10µM*	3%	-2%	0%	-3%	-14
CN(Cc1cccc(F)c1)C(=O)c1ccc(S(=O)(=O)C(F)F)cc1	2.8µM*	-3%	-3%	-1%	-6%	0
C=CCn1c(SCC(=O)N2CCCCC2)nc(O)cc1=O	10%	-2%	-10%	-3%	-4%	nt
O=C(NCCCN1CCOCC1)c1ccc2c(c1)N(Cc1ccc(F)cc1)CCS2	-2%	1%	4%	-4%	6%	nt
CCCCCc1cc(=O)oc2c(C(CCN3CCCCC3)c3ccc(OC)cc3)c(OC)cc(OC)c12 (stereo unspecified)	7%	4%	-3%	-22%	1%	nt
O=C(COc1ccc(S(=O)(=O)N2CCCC2)cc1)NCc1cccnc1	?	0%	3%	14%	3%	11
COc1ccc(/C=C/C(=O)c2ccc([N+](=O)[O-])o2)cc1OC	nt	nt	0%	-6%	-4%	nt
O=C(NCCN1CCCCC1)c1ccc(Cn2c(SCc3ccccc3)nc3cccnc32)cc1	nt	nt	nt	nt	0%	nt
O=C(NCc1cccnc1)C1CCCN(S(=O)(=O)c2ccccc2)C1 (stereo unspecified)	1.6µM*	6%	8%	1%	-6%	2
Cc1ccccc1-c1nc2ccccc2c(=O)n1/N=C/c1ccccc1[N+](=O)[O-]	3.2µM*	0%	-5%	-2%	-16%	16
OC(CNCC(c1ccco1)N1CCCCC1)c1ccccc1 (stereo unspecified)	2.2µM*	0%	11%	-12%	-2%	7
Cc1cc(C2=CC(C)(c3cc(C)oc3C)Nc3nc(C(F)(F)F)nn32)c(C)o1 (stereo unspecified)	18µM*	3%	nt	nt	nt	7
COc1ccc(C(c2c(NC(=O)c3ccccc3)sc(C)c2C)N2CCN(CCO)CC2)cc1 (stereo unspecified)	?	1%	4%	-1%	-4%	-18
Cc1nn(-c2ccc([N+](=O)[O-])cc2)c2c1C(c1cccc(Br)c1)N1C(=N2)C(=O)Nc2ccccc21 (stereo unspecified)	21%	-1%	5%	-3%	32%	nt
O=C1CNC(=S)N1CCOc1ccccc1	9%	3%	10%	21%	1%	nt
CC(C1CC1)N(C(=O)NC1CCS(=O)(=O)C1)c1ccccc1 (stereo unspecified)	?	-2%	22%	3%	-5%	9
CSc1ncc(C(=O)Nc2ccccc2C)c(C)n1	2%	1%	14%	2%	2%	nt
C[C@H](CN(C)C)C(C#N)(c1ccccc1)c1ccccc1	-5%	nt	nt	nt	nt	nt
CO[C@]1(NC(=O)Cc2cccs2)C(=O)N2C(C(=O)O)=CC(COC(N)=O)S[C@H]21 (stereo partly specified)	nt	nt	nt	nt	2%	nt
CCc1ccccc1N1CC23C=CC(O2)C(C(=O)OCC(C)C)C3C1=O (stereo unspecified)	-2%	9%	4%	10%	-2%	nt
CC1CCN(S(=O)(=O)c2ccc3c(ccc(=O)n3CC(=O)NCc3ccccc3Cl)c2)CC1	nt	nt	nt	nt	1%	nt
Cn1c(SCCOc2ccccc2Cl)nnc1-c1cccs1	?	1%	-4%	-8%	-18%	?
Cc1ccc(-n2nc3c(c2NC(=O)/C=C\c2ccc4c(c2)OCO4)CSC3)c(C)c1	8.9µM*	1%	8%	-8%	-3%	3
NC(=S)N/N=C/c1ccccc1OCCSc1ccc(Cl)cc1	10µM*	4%	8%	36%	-7%	?

High-throughput results: PubChem BioAssay, National Center for Advancing Translational Sciences (NCATS)
